# Reference: PubChem BioAssay AID2717 (Broad Institute, 2010)
# The campaign covered roughly 300,000 compounds. About 3,200 (1.1%) were called active. For the sample, actives were picked, then their nearest neighbours and some compounds at random. Values without a mark were called inactive. Rule as the data show it: active = inhibition above about 75%; inconclusive = no clear call, values can overlap the other calls; inactive = below that; tested in HMLE shEcad cells.
# Assay: cancer stem cell viability inhibitors, primary screen, luminescence (AID 2717)
# Details: cancer stem cell-like cells viability, at 7.5 µM, stronger effect = higher value
row,Compound,inhibition
1,O=C(c1cccc(Cl)c1)N1CCN(Cc2ccccc2)CC1,-14.8%
2,COc1ccc(NC(=O)c2cc3nc(-c4ccccc4)cc(C)n3n2)cc1OC,5.1%
3,Cc1ccc(C2(C)NC(=O)N(CC(=O)N3CC(=O)Nc4ccccc43)C2=O)cc1 (centres undefined),-12.5%
4,O=C(COC(=O)c1ccccc1C(=O)N1CCN(c2ccccc2)CC1)NCc1ccccc1,-12.2%
5,CCOc1ccccc1NC(=O)CCc1ccc(C)o1,0.408%
6,CN(CC(=O)Nc1ccc(Cl)cc1)C(=O)c1ccc(COc2ccccc2)cc1,22.8%
7,O=C(COC(=O)c1n[nH]c2ccccc12)Nc1ccccc1Br,-14%
8,COc1cc(-c2cc(C(=O)OCC(=O)Nc3ccc4c(c3)OCO4)c3ccccc3n2)cc(OC)c1OC,-14.5%
9,COc1ccccc1OCc1nc2ccccc2s1,5.53%
10,CCc1ccc(-c2nn(-c3ccccc3)cc2CSC(=N)N)cc1,118% (active)
11,Cc1ccc(NNC(=O)c2c(F)cccc2Cl)cc1Cl,-4.9%
12,CCCc1cc(=O)[nH]c(SCC(=O)c2c(N)n(CC(C)C)c(=O)n(C)c2=O)n1,83.8% (active)
13,COc1ccc2c(c1)c1ncn(Cc3ccccn3)c(=O)c1n2C,-14.9%
14,CCCC(=O)Nc1ccc(C(=O)N/N=C/c2ccc[nH]2)cc1,110% (active)
15,COc1ccc(/C=C/C(=O)Nc2ccc(C34CC5CC(CC(O)(C5)C3)C4)cc2)cc1OC,91% (active)
16,CCc1c(C)sc(NC(=O)c2ccc(Br)o2)c1C(=O)OC,28.8%
17,N#Cc1c(-c2ccccc2)nc(SCc2ccc([N+](=O)[O-])cc2)[nH]c1=O,3.97%
18,COc1ccc(NC(=O)CNc2cc(S(=O)(=O)N3CCOCC3)ccc2N2CCOCC2)c(OC)c1,6.36%
19,O=C(NCc1ccc2c(c1)OCO2)c1c(-c2ccsc2)sc2ccccc12,58.2%
20,Cc1ccccc1SCC(=O)OCC(=O)N1CC(=O)Nc2ccccc21,-8.14%

row,Compound,inhibition
1,CCOC(=O)N1CCN(C(=O)c2ccc(S(=O)(=O)Nc3cccc(C(F)(F)F)c3)cc2)CC1,8.22%
2,CN(C)c1nc(Nc2ccc(Cl)c(Cl)c2)nc(N(C)C)n1,-14.7%
3,O=C(O)/C=C/c1cn(Cc2ccccc2)nc1-c1cccs1,-3.63%
4,O=C(CSc1ncn[nH]1)N/N=C/c1ccc(F)cc1,8.65%
5,CC1(c2ccccc2)NC(=O)N(CC(=O)N2CC(=O)Nc3ccccc32)C1=O (centres undefined),-24.5%
6,CCNC(=S)N1CCN(S(=O)(=O)c2ccc(Cl)s2)CC1,-8.45%
7,O=C1N[C@H](Cc2c[nH]c3ccccc23)COC(=O)[C@H](Cc2ccc(F)cc2)C/C=C\C[C@H]1CC(=O)N(CCO)Cc1ccccc1,36.2%
8,O=C(NCc1ccc2c(c1)OCO2)c1cc([N+](=O)[O-])ccc1N1CCOCC1,46.4%
9,CCN(C[C@H]1N[C@@](CC)(C(=O)OC)[C@H]2C(=O)N(C)C(=O)[C@@H]12)C(=O)Nc1ccc(F)cc1,-20.7%
10,COc1ccc(S(=O)(=O)NC(C)C(=O)Nc2cccc([N+](=O)[O-])c2)cc1 (centres undefined),-2.67%
11,Cc1cc(NC(=O)COC(=O)/C=C/c2ccc(C)o2)no1,-11.7%
12,Cc1ccc2c(c1)C1C[N+](C)(CC(=O)c3ccccc3)CCC1N2C(=O)c1ccccc1Cl (centres undefined),-11.4%
13,O=C(Nc1cc(S(=O)(=O)Nc2ccc(Cl)cc2)ccc1O)c1ccc(F)cc1F,18.9%
14,Cc1cc(NC(=O)CSc2ncc(C(F)(F)F)cc2Cl)no1,-11.1%
15,CC(C)Cn1c(N)c(C(=O)NCc2cccs2)c2nc3ccccc3nc21,116% (active)
16,COc1ccc(Cc2nnc(N/N=C/c3ccccc3O)[nH]c2=O)cc1OC,106% (active)
17,CC(=O)Nc1ccc(SC[C@H](Cc2ccccc2)N2CC[C@@H](C)CCC2=O)cc1,1.36%
18,Cc1cccc(N=C2NN=C(c3c[nH]c4ccccc34)CS2)c1,80% (active)
19,O=C(c1ccccc1)N1N=C(c2ccccc2O)CC1c1ccc(Br)cc1 (centres undefined),8.94%
20,CC(NC(=O)COC(=O)CCC(=O)c1ccc(Cl)cc1)c1ccccc1 (centres undefined),-16.5%

row,Compound,inhibition
1,O=C(/C=C/c1ccc(Cl)c([N+](=O)[O-])c1)c1ccc(O)cc1,80.8% (active)
2,COc1cc(/C=N/O)cc(Br)c1OCc1cccc(Cl)c1,80.5% (active)
3,Cc1nnc(N/N=C/C2CC=CCC2)[nH]c1=O (centres undefined),9.52%
4,O=C1N[C@@H](c2ccccc2)COC(=O)[C@H](Cc2ccc(F)cc2)C/C=C\C[C@@H]1CC(=O)N(CCO)Cc1ccccc1,9.15%
5,Cc1noc(C)c1S(=O)(=O)N(C)C[C@H]1Oc2ccc(NC(=O)C3CCCCC3)cc2C(=O)N([C@H](C)CO)C[C@@H]1C,-25.9%
6,COc1ccc(-c2nc3cnccn3c2NC2CCCCC2)cc1-c1cccc(Cl)c1,105% (active)
7,C=C(C)COc1ccc(-c2n[nH]c(C)c2-c2ccccc2OC)c(O)c1,102% (active)
8,C/C(N)=C(/C#N)C(=O)COC(=O)c1cc(-c2cccc(Br)c2)nc2ccccc12,21.7%
9,CCCCCCc1ccc(O)cc1O,-10.2%
10,O=C(COC(=O)CN1C(=O)C2CCCCC2C1=O)Nc1ccc(F)c(F)c1F (centres undefined),-26.6%
11,Cc1c(NC(=O)C(C)OC(=O)c2ccccc2O)c(=O)n(-c2ccccc2)n1C (centres undefined),-18.3%
12,COc1ccc(CCNc2nc3ccc(C)cc3n3cnnc23)cc1OC,-23.4%
13,COc1ccccc1-c1sc2ccccc2c1-c1ccc(C(C)=O)cc1,29.6%
14,CC(C)(c1ccccc1)c1ccc(OCCN)cc1,37%
15,c1ccc(-c2ccc(OCCN3CCOCC3)cc2)cc1,5.72%
16,NC(=O)CC(NC(=O)Cc1ccc(Br)cc1)c1ccc(NC2CC3CCC2C3)c([N+](=O)[O-])c1 (centres undefined),85% (active)
17,CCOC(=O)N1CCN(C(=O)COCc2cc(-c3ccc4c(c3)OCO4)on2)CC1,-12.8%
18,COc1ccc(Cc2nc(-c3ccccn3)no2)cc1OC,-15.9%
19,COc1ccc(/C=C/C(=O)Nc2cccnc2)cc1OC,4.4%
